The whole screen tested about 5,500 compounds, of which about 2,000 (36%) were called active. Another 18% or so got no clear call; they are omitted. No stated cut-off is given here; in the data, active means normalized growth mostly below about 0.91 (no sharp cut-off); inconclusive means no clear call, values can overlap the other calls; inactive means mostly above about 0.92. The list shows a part of the results.
Assay: chemical genetic growth profiling, strain panel (AID 1159580);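 further: tested at 20 µM; growth read once vehicle control cultures reached saturation at 30 °C; 1 = growth at the plate median or of vehicle wells; lower values mean less growth of the strain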
Conditions: S. cerevisiae deletion strains, growth OD

Measured: normalized growth

O=c1c(-c2ccc3c(c2)OCO3)coc2cc(O)ccc12
inactive: locus YAL013W, strain DEP1, active compounds read low 1 | locus YAL021C, strain ccr4, active compounds read low 0.994 | locus YAL026C, strain drs2, active compounds read low 1 | locus YAL030W, strain snc1, active compounds read low 0.991 | locus YBL061C, strain skt5, active compounds read low 0.99 | locus YBR009C, strain hhf1, active compounds read low 0.978 | locus YBR021W, strain FUR4, active compounds read low 0.991 | locus YBR023C, strain chs3, active compounds read low 0.996 | locus YBR171W, strain sec66, active compounds read low 1 | locus YBR229C, strain ROT2, active compounds read low 0.989 | locus YBR231C, strain swc5, active compounds read low 0.985 | locus YBR279W, strain paf1, active compounds read low 0.994 | locus YCL011C, strain gbp2, active compounds read low 0.999 | locus YCL016C, strain dcc1, active compounds read low 0.993 | locus YCL029C, strain bik1, active compounds read low 0.969 | locus YCL061C, strain MRC1, active compounds read low 0.998 | locus YCL069W, strain vba3, active compounds read low 1 | locus YCR088W, strain abp1, active compounds read low 0.998 | locus YDL005C, strain med2, active compounds read low 0.984 | locus YDL035C, strain GPR1, active compounds read low 1 | locus YDL040C, strain nat1, active compounds read low 0.993 | locus YDL074C, strain BRE1, active compounds read low 1.04 | locus YDL101C, strain DUN1, active compounds read low 0.998 | locus YDL134C, strain PPH21, active compounds read low 1 | locus YDL185W, strain tfp1, active compounds read low 0.981 | locus YDL192W, strain arf1, active compounds read low 0.977 | locus YDR001C, strain nth1, active compounds read low 1.01 | locus YDR069C, strain doa4, active compounds read low 0.977 | locus YDR101C, strain arx1, active compounds read low 0.98 | locus YDR137W, strain rgp1, active compounds read low 0.979 | locus YDR150W, strain NUM1, active compounds read low 0.995 | locus YDR159W, strain sac3, active compounds read low 0.96 | locus YDR162C, strain NBP2, active compounds read low 1.01 | locus YDR195W, strain ref2 0.957 | locus YDR297W, strain sur2, active compounds read low 0.989 | locus YDR318W, strain mcm21, active compounds read low 0.972 | locus YDR334W, strain swr1, active compounds read low 1 | locus YDR335W, strain msn5, active compounds read low 1 | locus YDR388W, active compounds read low 0.973 | locus YDR392W, strain spt3, active compounds read low 0.919 | locus YDR502C, strain sam2, active compounds read low 0.992 | locus YEL003W, strain gim4, active compounds read low 1 | locus YEL037C, strain rad23, active compounds read low 1 | locus YEL061C, strain CIN8 (second series), active compounds read low 1.01 | locus YEL061C, strain CIN8, active compounds read low 0.998 | locus YER015W, strain faa2, active compounds read low 0.99 | locus YER016W, strain bim1, active compounds read low 0.988 | locus YER110C, active compounds read low 0.979 | locus YER111C, strain swi4, active compounds read low 1 | locus YER155C, strain BEM2 (second series), active compounds read low 0.974 | locus YER155C, strain BEM2, active compounds read low 0.995 | locus YER167W, strain BCK2, active compounds read low 0.983 | locus YFR010W, strain ubp6, active compounds read low 1 | locus YGL078C, strain dbp3, active compounds read low 0.98 | locus YGL086W, strain mad1, active compounds read low 0.983 | locus YGL167C, strain pmr1, active compounds read low 0.988 | locus YGL173C, strain kem1, active compounds read low 0.995 | locus YGL227W, strain vid30, active compounds read low 1 | locus YGL240W, strain doc1, active compounds read low 0.952 | locus YGL248W, strain PDE1, active compounds read low 0.991 | locus YGL253W, strain hxk2, active compounds read low 1 | locus YGR078C, strain PAC10, active compounds read low 1.01 | locus YGR135W, strain pre9, active compounds read low 0.987 | locus YGR229C, strain SMI1, active compounds read low 1.03 | locus YGR252W, strain gcn5, active compounds read low 0.932 | locus YHR013C, strain ard1, active compounds read low 0.96 | locus YHR027C, strain rpn1, active compounds read low 0.994 | locus YHR030C, strain SLT2, active compounds read low 0.998 | locus YHR079C, strain IRE1 (second series), active compounds read low 0.964 | locus YHR094C, strain hxt1, active compounds read low 0.981 | locus YHR129C, strain ARP1, active compounds read low 1 | locus YHR142W, strain chs7, active compounds read low 1.01 | locus YHR200W, strain rpn10, active compounds read low 0.978 | locus YIL066C, strain RNR3, active compounds read low 0.998 | locus YIL073C, strain SPO22, active compounds read low 0.93 | locus YIL125W, strain kgd1, active compounds read low 0.993 | locus YIR030C, strain dcg1, active compounds read low 0.984 | locus YJL092W, strain hpr5, active compounds read low 1.01 | locus YJL095W, strain BCK1 (second series), active compounds read low 0.989 | locus YJL095W, strain BCK1, active compounds read low 1.04 | locus YJL115W, strain asf1, active compounds read low 0.995 | locus YJL129C, strain trk1, active compounds read low 0.99 | locus YJL134W, strain LCB3, active compounds read low 0.991 | locus YJL154C, strain vps35, active compounds read low 1.01 | locus YJL164C, strain tpk1, active compounds read low 0.979 | locus YJL166W, strain qcr8, active compounds read low 0.974 | locus YJL168C, strain set2, active compounds read low 0.983 | locus YJL187C, strain SWE1 (second series), active compounds read low 1 | locus YJL187C, strain SWE1, active compounds read low 0.987

— PubChem BioAssay AID1159580 (chemical genetic matrix, 2015)
